# Source: PubChem BioAssay AID652048 (National Center for Advancing Translational Sciences (NCATS), 2013)
# Screen size: about 410,000 compounds; about 2,400 (0.59%) were called active. This is one part of a sample in which actives are shown more often than they occur. Rule as the data show it: active = max activation above about 30%; inactive = the rest.
# Molecular target: D(3) dopamine receptor (Homo sapiens) (UniProt P35462)
# Assay: qHTS of D3 Dopamine Receptor Agonist: qHTS; also: 0% is about no effect
# Conditions: D3R DiscoveRx beta-arrestin cells, luminescence, 90 min; stronger effect = higher value
# From the text: D3 DARs represent a very important target for the treatment of several neuropsychiatric disorders. Indeed, one of the most promising therapeutic applications for the D3 DAR is in the area of addiction and related disorders. […] These findings have been observed with a number of addictive substances including cocaine, amphetamine, nicotine, and alcohol. […] Antagonism of the D3 DAR may also be therapeutic in the treatment of schizophrenia or psychosis. […] Since the D3 DAR is expressed in areas of the CNS associated with the control of mood and emotion, it has been hypothesized that selective antagonism of the D3 DAR may be effective in treating psychosis without inducing the motor side effects typically seen with D2 DAR antagonists.
# This part of the project aims to discover novel agonist.
# NIH Chemical Genomics Center [NCGC]
# NIH Molecular Libraries Probe Centers Network [MLPCN]
# Assay Submitter (PI): David Sibley, NINDS
# Freshly passaged cells are plated in 1536 well white, solid bottom plates at a density of 1500 cells/well in 3microl of complete media. After an overnight incubation at 37 degrees C in 5% CO2, cells are loaded with 23nl of test compound from the compound library (as well as dopamine controls) using a 1536 pintool and incubated at 37 degrees C for 90 minutes. Two microliters of DiscoveRx reagent is then added to all cells, and they are incubated for an additional 30 - 60 minutes at room temperature. Following incubation, luminescence is measured on a ViewLux CCD-based luminometer reader using a 20 sec exposure time.
# Chain of D(3) dopamine receptor (Homo sapiens) (P35462 whole entry, looked up): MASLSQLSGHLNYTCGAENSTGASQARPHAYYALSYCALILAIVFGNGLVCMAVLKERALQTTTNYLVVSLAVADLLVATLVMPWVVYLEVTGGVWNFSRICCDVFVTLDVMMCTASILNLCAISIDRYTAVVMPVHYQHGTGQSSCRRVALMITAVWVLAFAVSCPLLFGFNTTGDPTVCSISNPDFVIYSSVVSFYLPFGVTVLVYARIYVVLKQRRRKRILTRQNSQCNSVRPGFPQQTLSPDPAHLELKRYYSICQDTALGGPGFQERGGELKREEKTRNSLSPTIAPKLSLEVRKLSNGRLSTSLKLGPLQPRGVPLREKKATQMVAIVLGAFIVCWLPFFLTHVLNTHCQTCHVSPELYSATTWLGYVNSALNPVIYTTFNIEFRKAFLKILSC
row,Structure (SMILES),max activation
1,N#Cc1ccccc1Cn1cnc2nc3c(cc2c1=O)CCCC3,-7.33% (inactive)
2,CO/N=C(\C(=O)N[C@@H]1C(=O)N2C(C(=O)O)=C(C[N+]3(C)CCCC3)CS[C@H]12)c1csc(N)n1,2.02% (inactive)
3,Cc1cc(Cl)ccc1NC(=S)N1CCC(C(N)=O)(N2CCCCC2)CC1,5% (inactive)
4,O=C1N(Cc2ccccc2)c2ccc(Cl)cc2C1(O)c1c[nH]c2ccccc12 (centres undefined),8.47% (inactive)
5,CC(C)(C)OC(=O)CNC(=O)c1[nH]cnc1C(=O)N[C@@H](CCCCN)C(=O)OC(C)(C)C,0% (inactive)
6,Cc1cccc(C(CC(=O)NCC2(c3ccccc3)CCCC2)c2ccccc2)c1O (centres undefined),-11.1% (inactive)
7,COc1ccc(C(=O)NC2CC2)cc1OC1CCN(C/C=C/c2ccccc2)CC1,-13.2% (inactive)
8,O=C(Cn1cnc2c(oc3ccccc32)c1=O)Nc1ccc(OC(F)(F)F)cc1,2.62% (inactive)
9,Cc1ccnc(SCCn2c(Br)nc3c2c(=O)[nH]c(=O)n3C)n1,5.98% (inactive)
10,Cc1cc2c(cc3c(SCc4nc(-c5ccccc5)oc4C)nnc(C)n32)o1,-6.34% (inactive)
11,O=C(CSc1ncc(S(=O)(=O)c2ccc(Br)cc2)c(=O)[nH]1)Nc1ccc2c(c1)OCCO2,0.197% (inactive)
12,CCCN(CCc1ccccc1)C1CCc2c(O)cccc2C1 (centres undefined),110% (active)
13,CN1CC(O)c2cc(N=NC(N)=O)c(O)cc21 (centres undefined),-13% (inactive)
14,CC1(C)S[C@@H]2[C@H](NC(=O)COc3ccccc3)C(=O)N2C1C(=O)OCc1ccccc1 (some centres undefined),-3.7% (inactive)
15,N[C@H]1CN(c2c(F)cc3c(=O)c(C(=O)O)cn(C4C[C@H]4F)c3c2Cl)CC12CC2 (some centres undefined),-3.15% (inactive)
16,CCOC(=O)c1ccc(NC(=O)c2nc[nH]c2C(=O)NCc2ccccc2)cc1,56.5% (active)
17,O=C(c1ccco1)N1CCN(C(=O)c2ccc(COc3ccc(F)cc3)o2)CC1,1.73% (inactive)
18,CCc1ccccc1N1C(=O)CN(S(=O)(=O)CC)CC1(C)C(=O)NC1CCCCC1 (centres undefined),-18.4% (inactive)
19,COc1cccc2c1cc1c(=O)n(CC(=O)N3CCN(c4cccc(Cl)c4)CC3)nc(C)n12,9.45% (inactive)
20,CC(C)(C)C(=O)OCc1nc(-c2ccc(O)c(O)c2)cs1,117% (active)
21,Cc1ccc(CNC(=O)C2CCCN2C(=O)NCc2ccccc2)cc1 (centres undefined),4.63% (inactive)

row,Structure (SMILES),max activation
1,Cc1ccc(C(=O)COC(=O)CCN2C(=O)C3C4CCC(C4)C3C2=O)cc1C (centres undefined),-16.9% (inactive)
2,COc1ccc2ncc3c(-c4ccc(C)c(C)c4)nn(CC(=O)NC4CCCC4)c3c2c1,-3.77% (inactive)
3,CO/N=C(\C(=O)N[C@@H]1C(=O)N2C(C(=O)O)=CCS[C@H]12)c1csc(N)n1,3.03% (inactive)
4,O=C(Nc1ccon1)c1nc[nH]c1C(=O)NCc1ccccc1,12.3% (inactive)
5,CCc1ccc(OCC(O)CN2CCN(CCO)CC2)cc1 (centres undefined),-6.12% (inactive)
6,COC(=O)c1ccc(NC(=O)CCc2c(C)nn(-c3ccc(N4CCCC4)nn3)c2C)cc1,-2.49% (inactive)
7,C/C(=N\NC(=O)CNc1cccc2ccccc12)c1ccc(Br)s1,30.4% (active)
8,Cn1nnc2c(N3CCN(c4ccccc4)CC3)ncnc21,1.99% (inactive)
9,Cc1cccc2c(=O)cc(CSc3ccccc3NC(=O)C(C)C)[nH]c12,3.87% (inactive)
10,COC(=O)c1sccc1S(=O)(=O)N(CC(=O)Nc1ccc(C)c(F)c1)c1ccc(C)c(C)c1,-2.21% (inactive)
11,CCc1ccc(C(=O)NC(=S)Nc2ccccc2N2CCOCC2)cc1,-1.31% (inactive)
12,COc1ccc(C(=O)NC2CCCc3c2cnn3-c2cccc(C)c2C)c(OC)n1 (centres undefined),48.2% (active)
13,CC(C)C1C2=C(CC(C)(C)CC2=O)ON1c1ccccc1 (centres undefined),-2.83% (inactive)
14,Oc1ccccc1N1CCN(c2ncnc3sc(-c4ccccc4)cc23)CC1,31.1% (active)
15,CCOC(=O)c1cc(-c2ccccc2C)n(Cc2cc(C)no2)n1,59.5% (active)
16,Cc1ccc(OC(=O)CSc2nnc(-c3cccs3)o2)cc1,7.3% (inactive)
17,COc1ccc(C)cc1NC(=O)C(=O)NCCc1sc(-c2cccc(C)c2)nc1C,3.11% (inactive)
18,CC(=O)c1ccc(NC(=O)CCc2nc(-c3ccc(C)cc3)no2)cc1,2.51% (inactive)
19,O=C(Nc1ncccc1O)c1ccc(S(=O)(=O)N2CCCC2)cc1,1.73% (inactive)
20,CCc1ccc(-n2c(SCc3cc(=O)n4cc(Br)ccc4n3)nc3[nH]ncc3c2=O)cc1,18.2% (inactive)
21,Cc1nc(CN(C)C(=O)CC2C(=O)NCCN2Cc2ccc(F)cc2)cs1 (centres undefined),0.365% (inactive)

row,Structure (SMILES),max activation
1,COc1ccc(C(=O)O/N=C(\N)Cc2ccc(Cl)cc2Cl)cc1OC,36.2% (active)
2,COc1cccc2c1cc1c(=O)n(CC(=O)N3CCN(c4ccccc4)CC3)nc(C)n12,5.49% (inactive)
3,C#C[C@]1(O)CC[C@H]2[C@@H]3CCC4=C/C(=N/O)CC[C@@H]4[C@H]3CC[C@@]21CC,4.22% (inactive)
4,COc1cc(OC)cc(C(=O)NCC(=O)OCc2csc(-c3ccccc3)n2)c1,-7.01% (inactive)
5,Cc1ccc2[nH]c3c(=O)n(CC(=O)NC(C)C)ncc3c2c1,2.56% (inactive)
6,O=C(Nc1cccc(C(F)(F)F)c1)c1cc(Br)cc(Br)c1O,0.389% (inactive)
7,O=C(Cn1nnc(-c2ccccc2)n1)N/N=C/c1ccc(-c2ccc(Cl)cc2)o1,34.9% (active)
8,O=C1CCC(=O)N(O)CCCCCNC(=O)CCC(=O)N(O)CCCCCNC(=O)CCC(=O)N(O)CCCCCN1,65.3% (active)
9,COc1ccc(Cl)cc1NC(=O)Cn1c(=O)c2ccccc2n2nncc12,-7.09% (inactive)
10,COc1ccc(S(=O)(=O)NCCSc2nnnn2-c2ccccc2)cc1,-5.06% (inactive)
11,CCOC(=O)C1CCN(S(=O)(=O)c2c(C)noc2C)CC1,-8.75% (inactive)
12,C[C@H](NC(=O)c1nc[nH]c1C(=O)N[C@@H](C)C(=O)OC(C)(C)C)C(=O)OC(C)(C)C,-3.39% (inactive)
13,CCc1cccc(-n2nnc(-c3nsc(NC(=O)c4ccc(C)cc4)n3)c2C)c1,-11.9% (inactive)
14,NC(=O)c1ccsc1NC(=O)COC(=O)Cc1n[nH]c(=O)c2ccccc12,-0.194% (inactive)
15,COc1ccc([C@H]2CC(=O)C=C(c3ccc(CO)cc3)C2)cc1,10.9% (inactive)
16,CCCC(=O)N1CCN(c2nc3c(OC)ccc(C)c3s2)CC1,3.21% (inactive)
17,CCCn1c2ccccc2c2cnn(CC(=O)N3CCCC(C(=O)OCC)C3)c(=O)c21 (centres undefined),6.55% (inactive)
18,FCOC(C(F)(F)F)C(F)(F)F,9.08% (inactive)
19,O=C(CN1CCN(c2ncccn2)CC1)Nc1ccccc1C(F)(F)F,5.01% (inactive)
20,O=C(COC(=O)c1cc(=O)[nH]c2ccccc12)NCc1cccc(Cl)c1,3.7% (inactive)
21,O=C(CN1CCN(c2ccccn2)CC1)Nc1ccc(Br)cc1,45.2% (active)

row,Structure (SMILES),max activation
1,Cc1ccccc1C(=O)Nc1sc2c(c1C(=O)N1CCC(C)CC1)CCCC2,-2.21% (inactive)
2,COc1ccc(-c2nc3c(s2)CCc2onc(-c4ccc(Br)cc4)c2-3)cc1,31.5% (active)
3,NNc1nnc(Cc2ccncc2)c2ccccc12,4.9% (inactive)
4,COC(=O)c1ccccc1NC(=O)c1cnn(-c2ccc(F)cc2)c1-n1cccc1,-7.92% (inactive)
5,O=C1C(c2[nH]c3ccccc3c2O)=Nc2ccccc21,-8.96% (inactive)
6,CCSc1nnc2c(n1)OC(c1ccc(OCC(=O)O)cc1)Nc1ccccc1-2 (centres undefined),6.71% (inactive)
7,Fc1ccc2[nH]c3c(N4CCN(Cc5ccc6c(c5)OCO6)CC4)ncnc3c2c1,9.79% (inactive)
8,CCCCN(CC)CCCNC(=O)c1nn(C)c2c1CSc1ccccc1-2,3.9% (inactive)
9,Cc1cnc(CN(C)C(=O)CC2C(=O)NCCN2Cc2cccc(F)c2F)[nH]1 (centres undefined),4.65% (inactive)
10,CCC(=O)N1N=C(c2ccc(OC)cc2)CC1c1cn(-c2ccccc2)nc1-c1cccs1 (centres undefined),-10.2% (inactive)
11,O=C(CCC1N=C2c3ccccc3N=C(SCc3ccccc3F)N2C1=O)NCCc1ccccc1 (centres undefined),5.62% (inactive)
12,Cc1ccc(N(CC(=O)NCc2ccc(Cl)cc2)S(=O)(=O)N(C)C)cc1,1.16% (inactive)
13,COc1cccc(N2CCN(C(=O)CCCCCn3c(=O)[nH]c4ccccc4c3=O)CC2)c1,-3.38% (inactive)
14,Cc1cc(C)cc(NC(=O)c2cnc3sc(N4CCCC4)nn3c2=O)c1,19.3% (inactive)
15,CCCCCCCCCCCCCCCCO,11.6% (inactive)
16,O=C(c1ccc(Br)o1)N1CCN(CCOc2ccccc2)CC1,54.7% (active)
17,CN[C@@H]1[C@@H](O)[C@@H](O[C@@H]2[C@H](O)[C@H](O[C@H]3OC(CN)=CC[C@H]3N)[C@@H](N)C[C@H]2N)OCC1(C)O (some centres undefined),-3.05% (inactive)
18,COc1cc(-c2c(-c3ccc4c(c3)OCO4)noc2C)ccc1F,-40.8% (inactive)
19,O=C(COC(=O)c1cc(=O)[nH]c2ccccc12)Nc1nc(-c2cccc(Br)c2)cs1,38.6% (active)
20,CCC(=O)N1CCc2cc(S(=O)(=O)NC(Cc3ccccc3)C(=O)NCc3ccc(C)cc3)ccc21 (centres undefined),3.11% (inactive)
21,COc1ccc(OC)c(-n2nnc(-c3nc(-c4cc(OC)c(OC)c(OC)c4)no3)c2C)c1,31.2% (active)
